# Laboratory results from paper PMC7862700, “An all-to-all approach to the identification of sequence-specific readers for epigenetic DNA modifications on cytosine”.
# How the values were obtained:
# Assay in all cases: DAPPL (digital affinity profiling via proximity ligation, sequencing); 10 mM Tris-HCl pH 7.5, 50 mM NaCl, 1 mM DTT, 4% glycerol, room temperature, 30 min; GST-TFs on glutathione beads, 16-mer random dsDNA library, 0.1% formaldehyde crosslink after washing; high values mean tight binding
# [1] = molecular target: T1, FEV (Homo sapiens, UniProt Q99581 1-238); details: protein: recombinant; tags: N-terminal GST; dsDNA, one strand shown
# T1 sequence: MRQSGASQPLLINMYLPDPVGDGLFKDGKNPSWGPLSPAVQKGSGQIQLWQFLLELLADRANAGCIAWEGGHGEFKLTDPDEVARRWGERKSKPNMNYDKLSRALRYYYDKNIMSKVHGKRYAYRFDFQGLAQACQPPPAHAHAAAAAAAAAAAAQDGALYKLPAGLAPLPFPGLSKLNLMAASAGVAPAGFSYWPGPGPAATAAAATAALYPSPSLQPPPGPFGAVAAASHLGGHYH
# Summary of the method: (§1)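 The binding signal reported is, for every hexamer, its read frequency for a factor over its read frequency for the tag-only sample. Reads came from pools of yeast-expressed, GST-fused human transcription factors on glutathione beads, barcoded with DNA and mixed with that sample, which were incubated with 200 nmole of a random double-stranded 16-mer DNA library in Tris/NaCl/DTT/glycerol buffer at room temperature for 30 min. After washing, the pools were crosslinked with 0.1% formaldehyde, proximity-ligated with BsaI/T4 ligase for 1 h at 37 °C, PCR-amplified and sequenced on an Illumina NextSeq500.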
# [2] = molecular target: ETV5 (Homo sapiens, UniProt P41161 1-510); details: protein: recombinant; tags: N-terminal GST; dsDNA, one strand shown
# Sequence of ETV5 (P41161 whole entry): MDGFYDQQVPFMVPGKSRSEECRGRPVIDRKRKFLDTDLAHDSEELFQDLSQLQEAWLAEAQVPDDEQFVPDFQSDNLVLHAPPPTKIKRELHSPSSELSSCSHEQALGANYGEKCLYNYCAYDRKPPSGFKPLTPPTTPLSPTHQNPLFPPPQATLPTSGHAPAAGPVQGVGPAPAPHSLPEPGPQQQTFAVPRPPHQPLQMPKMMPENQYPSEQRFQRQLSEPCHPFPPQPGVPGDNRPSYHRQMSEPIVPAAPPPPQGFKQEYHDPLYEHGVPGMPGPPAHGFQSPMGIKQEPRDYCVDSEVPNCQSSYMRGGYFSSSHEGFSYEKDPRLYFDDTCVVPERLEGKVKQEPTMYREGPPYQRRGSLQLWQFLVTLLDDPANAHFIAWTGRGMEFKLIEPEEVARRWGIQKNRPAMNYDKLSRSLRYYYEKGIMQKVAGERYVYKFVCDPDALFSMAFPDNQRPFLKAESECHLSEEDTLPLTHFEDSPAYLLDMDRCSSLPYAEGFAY
# Summary of the method: as §1
# [3] = molecular target: HSF1 (Homo sapiens, UniProt Q00613 1-529); details: protein: recombinant; tags: N-terminal GST; chain copies: 3; dsDNA, one strand shown
# Sequence of HSF1 (Q00613 whole entry): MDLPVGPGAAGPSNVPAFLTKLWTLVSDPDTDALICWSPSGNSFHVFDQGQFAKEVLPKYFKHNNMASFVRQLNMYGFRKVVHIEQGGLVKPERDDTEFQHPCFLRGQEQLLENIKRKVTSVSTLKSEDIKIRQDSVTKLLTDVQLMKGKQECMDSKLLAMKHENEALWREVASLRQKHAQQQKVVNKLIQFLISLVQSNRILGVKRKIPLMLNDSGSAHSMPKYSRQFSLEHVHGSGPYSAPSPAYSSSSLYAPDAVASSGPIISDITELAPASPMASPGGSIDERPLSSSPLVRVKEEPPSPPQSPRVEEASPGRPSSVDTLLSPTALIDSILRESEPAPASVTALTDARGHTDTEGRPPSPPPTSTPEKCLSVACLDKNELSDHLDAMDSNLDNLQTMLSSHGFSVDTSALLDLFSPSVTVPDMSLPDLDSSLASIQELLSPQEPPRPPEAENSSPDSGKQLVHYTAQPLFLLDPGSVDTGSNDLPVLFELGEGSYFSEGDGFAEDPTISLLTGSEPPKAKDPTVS
# Summary of the method: as §1
# [4] = molecular target: T2, SPIC (Homo sapiens, UniProt Q8N5J4 1-248); details: protein: recombinant; tags: N-terminal GST; dsDNA, one strand shown
# T2 sequence: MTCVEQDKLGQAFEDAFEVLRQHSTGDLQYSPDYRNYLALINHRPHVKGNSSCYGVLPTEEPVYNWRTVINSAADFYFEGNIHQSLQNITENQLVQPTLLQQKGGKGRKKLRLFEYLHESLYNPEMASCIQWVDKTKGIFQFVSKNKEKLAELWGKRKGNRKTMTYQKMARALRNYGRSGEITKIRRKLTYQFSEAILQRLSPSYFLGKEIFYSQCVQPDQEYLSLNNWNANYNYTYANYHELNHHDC
# Summary of the method: as §1
# [5] = molecular target: ELF4 (Homo sapiens, UniProt Q99607 1-663); details: protein: recombinant; tags: N-terminal GST; dsDNA, one strand shown
# Sequence of ELF4 (Q99607 whole entry): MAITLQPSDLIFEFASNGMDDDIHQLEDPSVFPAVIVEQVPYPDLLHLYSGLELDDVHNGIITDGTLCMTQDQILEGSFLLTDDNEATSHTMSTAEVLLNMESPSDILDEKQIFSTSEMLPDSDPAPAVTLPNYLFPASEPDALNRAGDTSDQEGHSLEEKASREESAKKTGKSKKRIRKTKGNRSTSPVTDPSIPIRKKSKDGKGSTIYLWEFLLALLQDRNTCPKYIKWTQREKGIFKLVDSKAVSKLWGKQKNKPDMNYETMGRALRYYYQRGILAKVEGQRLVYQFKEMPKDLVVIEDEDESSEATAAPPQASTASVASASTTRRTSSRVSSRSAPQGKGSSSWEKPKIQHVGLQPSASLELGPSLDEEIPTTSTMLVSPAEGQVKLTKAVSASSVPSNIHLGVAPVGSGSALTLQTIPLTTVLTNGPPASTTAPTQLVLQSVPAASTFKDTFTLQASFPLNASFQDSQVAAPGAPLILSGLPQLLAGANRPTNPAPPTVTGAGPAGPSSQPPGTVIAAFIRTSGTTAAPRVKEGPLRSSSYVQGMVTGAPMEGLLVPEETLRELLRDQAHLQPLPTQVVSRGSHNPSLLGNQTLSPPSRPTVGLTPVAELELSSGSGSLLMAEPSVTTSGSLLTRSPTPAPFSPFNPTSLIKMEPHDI
# Summary of the method: as §1
# [6] = molecular target: T3, ELK4 (Homo sapiens, UniProt P28324-2 1-405); details: protein: recombinant; tags: N-terminal GST; dsDNA, one strand shown
# T3 sequence: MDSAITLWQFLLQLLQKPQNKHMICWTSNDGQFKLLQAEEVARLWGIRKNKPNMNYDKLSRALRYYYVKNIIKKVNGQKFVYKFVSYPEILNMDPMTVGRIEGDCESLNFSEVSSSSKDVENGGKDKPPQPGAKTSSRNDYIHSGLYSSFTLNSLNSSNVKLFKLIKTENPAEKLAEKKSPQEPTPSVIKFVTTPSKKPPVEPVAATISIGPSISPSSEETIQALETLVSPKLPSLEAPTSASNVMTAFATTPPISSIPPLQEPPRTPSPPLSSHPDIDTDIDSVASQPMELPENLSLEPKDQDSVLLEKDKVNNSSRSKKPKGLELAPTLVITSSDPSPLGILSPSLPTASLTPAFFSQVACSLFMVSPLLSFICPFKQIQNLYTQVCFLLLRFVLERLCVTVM
# Summary of the method: as §1
# [7] = molecular target: T4, ETV2 (Homo sapiens, UniProt O00321 1-342); details: protein: recombinant; tags: N-terminal GST; dsDNA, one strand shown
# T4 sequence: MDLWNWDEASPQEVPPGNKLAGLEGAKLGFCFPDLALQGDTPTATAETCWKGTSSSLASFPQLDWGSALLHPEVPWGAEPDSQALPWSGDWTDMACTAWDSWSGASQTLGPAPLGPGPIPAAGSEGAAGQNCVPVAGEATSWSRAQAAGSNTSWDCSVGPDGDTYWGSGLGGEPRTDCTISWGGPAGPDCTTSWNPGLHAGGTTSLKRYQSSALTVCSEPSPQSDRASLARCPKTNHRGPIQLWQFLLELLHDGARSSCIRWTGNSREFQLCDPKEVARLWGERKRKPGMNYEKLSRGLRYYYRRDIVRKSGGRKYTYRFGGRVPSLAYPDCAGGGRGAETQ
# Summary of the method: as §1
# [8] = molecular target: T5, ELF3 (Homo sapiens, UniProt P78545 1-371); details: protein: recombinant; tags: N-terminal GST; dsDNA, one strand shown
# T5 sequence: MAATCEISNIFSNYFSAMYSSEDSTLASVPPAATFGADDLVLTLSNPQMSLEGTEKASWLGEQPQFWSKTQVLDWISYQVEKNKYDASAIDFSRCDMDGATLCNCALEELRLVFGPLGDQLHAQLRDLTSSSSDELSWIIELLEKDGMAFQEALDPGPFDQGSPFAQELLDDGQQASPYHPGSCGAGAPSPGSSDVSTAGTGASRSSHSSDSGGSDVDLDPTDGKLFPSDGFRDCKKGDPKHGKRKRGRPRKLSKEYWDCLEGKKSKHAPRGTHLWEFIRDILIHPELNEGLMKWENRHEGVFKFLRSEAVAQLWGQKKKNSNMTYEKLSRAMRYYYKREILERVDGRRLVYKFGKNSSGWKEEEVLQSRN
# Summary of the method: as §1
# [9] = molecular target: CRX (Homo sapiens, UniProt O43186 1-299); details: protein: recombinant; tags: N-terminal GST; dsDNA, one strand shown
# Sequence of CRX (O43186 whole entry): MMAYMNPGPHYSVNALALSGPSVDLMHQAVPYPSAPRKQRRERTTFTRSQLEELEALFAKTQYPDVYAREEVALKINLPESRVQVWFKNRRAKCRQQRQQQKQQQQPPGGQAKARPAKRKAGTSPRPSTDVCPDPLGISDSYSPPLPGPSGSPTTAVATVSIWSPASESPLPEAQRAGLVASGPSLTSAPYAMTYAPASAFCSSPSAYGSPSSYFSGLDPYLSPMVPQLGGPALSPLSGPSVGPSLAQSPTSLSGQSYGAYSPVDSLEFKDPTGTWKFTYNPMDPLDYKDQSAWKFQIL
# Summary of the method: as §1
# [10] = molecular target: ETV1 (Homo sapiens, UniProt P50549 1-477); details: protein: recombinant; tags: N-terminal GST; dsDNA, one strand shown
# Sequence of ETV1 (P50549 whole entry): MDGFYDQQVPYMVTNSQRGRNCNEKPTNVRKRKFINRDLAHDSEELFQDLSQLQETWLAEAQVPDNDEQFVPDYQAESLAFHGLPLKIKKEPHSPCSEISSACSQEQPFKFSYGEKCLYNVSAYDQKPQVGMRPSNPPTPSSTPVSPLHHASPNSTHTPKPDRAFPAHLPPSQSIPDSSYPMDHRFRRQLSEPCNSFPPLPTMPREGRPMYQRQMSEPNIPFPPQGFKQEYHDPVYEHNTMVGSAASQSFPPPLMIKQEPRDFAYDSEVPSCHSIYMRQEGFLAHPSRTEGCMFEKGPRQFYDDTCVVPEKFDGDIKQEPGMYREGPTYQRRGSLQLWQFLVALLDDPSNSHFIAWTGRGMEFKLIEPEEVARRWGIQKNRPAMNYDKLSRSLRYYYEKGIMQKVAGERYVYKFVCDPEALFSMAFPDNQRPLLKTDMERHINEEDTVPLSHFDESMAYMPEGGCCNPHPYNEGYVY
# Summary of the method: as §1
# [11] = molecular target: T6, ERF (Homo sapiens, UniProt P50548 1-548); details: protein: recombinant; tags: N-terminal GST; dsDNA, one strand shown
# T6 sequence: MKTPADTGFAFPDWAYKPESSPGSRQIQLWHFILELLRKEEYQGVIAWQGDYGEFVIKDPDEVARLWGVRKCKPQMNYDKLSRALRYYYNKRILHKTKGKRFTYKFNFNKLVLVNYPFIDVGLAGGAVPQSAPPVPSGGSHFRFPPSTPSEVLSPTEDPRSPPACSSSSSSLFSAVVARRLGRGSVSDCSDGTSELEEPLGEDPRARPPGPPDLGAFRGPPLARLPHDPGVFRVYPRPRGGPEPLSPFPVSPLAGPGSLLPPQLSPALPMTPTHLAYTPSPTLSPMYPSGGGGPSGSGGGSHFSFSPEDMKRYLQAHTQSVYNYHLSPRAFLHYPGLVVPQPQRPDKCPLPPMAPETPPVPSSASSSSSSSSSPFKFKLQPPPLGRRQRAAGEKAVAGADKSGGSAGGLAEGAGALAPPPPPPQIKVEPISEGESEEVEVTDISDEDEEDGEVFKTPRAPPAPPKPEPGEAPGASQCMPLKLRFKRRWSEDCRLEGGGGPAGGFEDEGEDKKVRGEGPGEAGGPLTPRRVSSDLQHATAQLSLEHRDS
# Summary of the method: as §1
# [12] = molecular target: T7, ETV3L (Homo sapiens, UniProt Q6ZN32 1-361); details: protein: recombinant; tags: N-terminal GST; dsDNA, one strand shown
# T7 sequence: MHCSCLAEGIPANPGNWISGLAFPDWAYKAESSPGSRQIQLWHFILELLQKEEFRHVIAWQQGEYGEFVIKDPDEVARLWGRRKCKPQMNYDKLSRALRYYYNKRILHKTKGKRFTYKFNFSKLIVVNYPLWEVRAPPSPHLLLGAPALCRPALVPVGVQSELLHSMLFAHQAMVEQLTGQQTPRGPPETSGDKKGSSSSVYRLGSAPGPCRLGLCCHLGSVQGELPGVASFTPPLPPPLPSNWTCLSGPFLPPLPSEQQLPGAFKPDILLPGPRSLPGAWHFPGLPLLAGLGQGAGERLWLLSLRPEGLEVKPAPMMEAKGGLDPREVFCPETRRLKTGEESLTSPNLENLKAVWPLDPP
# Summary of the method: as §1
# [13] = molecular target: T8, ETS2 (Homo sapiens, UniProt P15036 1-469); details: protein: recombinant; tags: N-terminal GST; dsDNA, one strand shown
# T8 sequence: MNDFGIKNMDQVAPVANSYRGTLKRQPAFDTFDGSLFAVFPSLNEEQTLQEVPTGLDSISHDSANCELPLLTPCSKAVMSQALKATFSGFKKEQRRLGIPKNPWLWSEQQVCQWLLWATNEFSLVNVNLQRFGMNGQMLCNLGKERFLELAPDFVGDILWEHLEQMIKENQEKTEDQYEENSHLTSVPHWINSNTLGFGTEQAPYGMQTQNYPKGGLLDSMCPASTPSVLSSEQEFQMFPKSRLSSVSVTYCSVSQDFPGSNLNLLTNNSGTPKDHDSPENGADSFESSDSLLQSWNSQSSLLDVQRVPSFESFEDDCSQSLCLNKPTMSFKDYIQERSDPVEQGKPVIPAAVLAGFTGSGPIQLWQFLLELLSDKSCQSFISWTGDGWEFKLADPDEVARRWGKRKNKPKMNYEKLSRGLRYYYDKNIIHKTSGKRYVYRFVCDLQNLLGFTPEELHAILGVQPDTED
# Summary of the method: as §1
# [14] = molecular target: T9, SPDEF (Homo sapiens, UniProt O95238 1-335); details: protein: recombinant; tags: N-terminal GST; dsDNA, one strand shown
# T9 sequence: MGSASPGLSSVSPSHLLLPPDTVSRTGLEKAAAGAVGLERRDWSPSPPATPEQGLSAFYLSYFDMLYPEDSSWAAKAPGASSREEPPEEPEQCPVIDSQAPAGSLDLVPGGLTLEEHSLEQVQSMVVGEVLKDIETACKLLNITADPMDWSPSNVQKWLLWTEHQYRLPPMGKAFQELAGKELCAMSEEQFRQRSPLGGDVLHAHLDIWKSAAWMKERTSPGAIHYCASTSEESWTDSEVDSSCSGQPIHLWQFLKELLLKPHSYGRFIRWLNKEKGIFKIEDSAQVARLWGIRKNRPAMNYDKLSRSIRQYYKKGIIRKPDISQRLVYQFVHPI
# Summary of the method: as §1
# [15] = molecular target: T10, ETV7 (Homo sapiens, UniProt Q9Y603 1-341); details: protein: recombinant; tags: N-terminal GST; dsDNA, one strand shown
# T10 sequence: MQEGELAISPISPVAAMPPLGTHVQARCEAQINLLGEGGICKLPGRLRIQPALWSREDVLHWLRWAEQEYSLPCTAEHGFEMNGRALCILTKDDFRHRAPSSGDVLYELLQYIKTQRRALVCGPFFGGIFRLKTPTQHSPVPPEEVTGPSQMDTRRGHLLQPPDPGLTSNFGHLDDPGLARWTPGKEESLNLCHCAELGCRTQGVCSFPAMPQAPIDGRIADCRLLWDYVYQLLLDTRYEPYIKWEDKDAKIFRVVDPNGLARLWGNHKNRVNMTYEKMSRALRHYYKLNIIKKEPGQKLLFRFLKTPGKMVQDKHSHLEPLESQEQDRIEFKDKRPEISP
# Summary of the method: as §1
# [16] = molecular target: T11, ELF5 (Homo sapiens, UniProt Q9UKW6-2 1-255); details: protein: recombinant; tags: N-terminal GST; dsDNA, one strand shown
# T11 sequence: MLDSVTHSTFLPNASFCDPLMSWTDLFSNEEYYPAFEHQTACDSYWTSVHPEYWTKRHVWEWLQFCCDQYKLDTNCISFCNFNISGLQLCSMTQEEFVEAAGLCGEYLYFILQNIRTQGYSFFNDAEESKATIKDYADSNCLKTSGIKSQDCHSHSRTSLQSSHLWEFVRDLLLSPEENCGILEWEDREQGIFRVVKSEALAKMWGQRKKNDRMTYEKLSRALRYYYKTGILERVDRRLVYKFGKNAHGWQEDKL
# Summary of the method: as §1
# [17] = molecular target: T12, ETV3 (Homo sapiens, UniProt P41162-2 1-143); details: protein: recombinant; tags: N-terminal GST; dsDNA, one strand shown
# T12 sequence: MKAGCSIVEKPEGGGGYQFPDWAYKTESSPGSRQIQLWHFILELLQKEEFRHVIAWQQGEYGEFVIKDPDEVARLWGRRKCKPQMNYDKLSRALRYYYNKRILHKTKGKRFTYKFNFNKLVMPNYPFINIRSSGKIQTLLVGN
# Summary of the method: as §1
# [18] = molecular target: ETV6 (Homo sapiens, UniProt P41212 1-452); details: protein: recombinant; tags: N-terminal GST; dsDNA, one strand shown
# Sequence of ETV6 (P41212 whole entry): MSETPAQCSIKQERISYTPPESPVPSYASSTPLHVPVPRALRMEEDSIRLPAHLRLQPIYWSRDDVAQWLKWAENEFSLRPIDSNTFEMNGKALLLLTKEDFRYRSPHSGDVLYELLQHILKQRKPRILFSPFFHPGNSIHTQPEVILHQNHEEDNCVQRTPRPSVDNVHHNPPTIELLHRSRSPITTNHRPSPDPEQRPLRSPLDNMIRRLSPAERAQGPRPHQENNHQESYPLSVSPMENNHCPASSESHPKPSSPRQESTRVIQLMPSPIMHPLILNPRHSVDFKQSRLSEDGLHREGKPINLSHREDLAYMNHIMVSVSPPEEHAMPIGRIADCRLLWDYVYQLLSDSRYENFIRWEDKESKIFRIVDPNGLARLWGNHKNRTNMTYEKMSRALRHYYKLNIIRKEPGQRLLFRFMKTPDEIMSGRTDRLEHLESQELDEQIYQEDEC
# Summary of the method: as §1
sequence,measurement,setting,value
TACGTT,binding signal,[1],"1.35 fold enrichment (6-mer frequency, TF over GST control)"
same,binding signal,[2],"1.33 fold enrichment (6-mer frequency, TF over GST control)"
same,binding signal,[3],"1.24 fold enrichment (6-mer frequency, TF over GST control)"
same,binding signal,[4],"1.47 fold enrichment (6-mer frequency, TF over GST control)"
same,binding signal,[5],"1.23 fold enrichment (6-mer frequency, TF over GST control)"
same,binding signal,[6],"1.29 fold enrichment (6-mer frequency, TF over GST control)"
same,binding signal,[7],"1.27 fold enrichment (6-mer frequency, TF over GST control)"
same,binding signal,[8],"1.12 fold enrichment (6-mer frequency, TF over GST control)"
same,binding signal,[9],"1.34 fold enrichment (6-mer frequency, TF over GST control)"
same,binding signal,[10],"1.29 fold enrichment (6-mer frequency, TF over GST control)"
same,binding signal,[11],"1.3 fold enrichment (6-mer frequency, TF over GST control)"
same,binding signal,[12],"1.32 fold enrichment (6-mer frequency, TF over GST control)"
same,binding signal,[13],"1.21 fold enrichment (6-mer frequency, TF over GST control)"
same,binding signal,[14],"1.22 fold enrichment (6-mer frequency, TF over GST control)"
same,binding signal,[15],"1.34 fold enrichment (6-mer frequency, TF over GST control)"
same,binding signal,[16],"1.27 fold enrichment (6-mer frequency, TF over GST control)"
same,binding signal,[17],"1.27 fold enrichment (6-mer frequency, TF over GST control)"
same,binding signal,[18],"1.38 fold enrichment (6-mer frequency, TF over GST control)"
